Measurements taken from PubChem BioAssay AID720711 (National Center for Advancing Translational Sciences (NCATS), 2013).
Among all 360,000 compounds or so, about 290 (0.081%) were called active. Where a call stands in place of a potency, no number is given. For the sample, actives were picked, then their nearest neighbours and some compounds at random. A number with no mark means an inactive call. Calls come from the whole dose curve; as a rule, active = well fitted activation curve with a large enough effect; inconclusive = small, poorly fitted or top-dose-only effect; inactive = no such curve, though single readings can be large or run the other way.

Molecular target: Rap guanine nucleotide exchange factor 4 (Homo sapiens) (UniProt Q8WZA2)
Test: qHTS for Agonist of cAMP-regulated guanine nucleotide exchange factor 4 (EPAC2): primary screen; note: nearly all actives have a fitted effect of over 50% in size
Settings: biochemical qHTS; Potency: EPAC2 activation; series mostly up to 154 µM
From the text: In multi-cellular eukaryotic organisms, the effects of cAMP are transduced by two ubiquitously-expressed intracellular cAMP receptors, the classic protein kinase A/cAMP-dependent protein kinase (PKA/cAPK) and the more recently discovered exchange protein directly activated by cAMP/cAMP-regulated guanine nucleotide exchange factor (EPAC/cAMP-GEF). Both PKA and EPAC are ubiquitously expressed in all tissues, and an increase in intracellular cAMP levels will lead to the activation of both PKA and EPAC. Therefore, careful dissections of the individual role and relative contribution of EPAC and PKA within the overall cAMP signaling in various model systems are critical for further elucidating the mechanism of cAMP signaling. To date no EPAC-specific antagonists and agonist, as well as isoform-specific agonists have been reported, and developing EPAC-specific pharmacological probes to determine the physiological functions that EPAC play in the overall cAMP-mediated signaling remains a major challenge within the research field. Furthermore, identified regulators of EPAC may lead to new mechanism-based therapeutic strategies specifically targeting the EPAC / cAMP-signaling components as EPAC has been implicated to play important roles in major human pathological conditions such as diabetes, heart disease, and cancer.
This qHTS will be used to screen the Molecular Libraries Small Molecule Repository (MLSMR) as a concentration-titration series using the NCGC unique quantitative screening (qHTS) platform to find activators for EPAC2. In addition, this assay will also be used as a counterscreen for the EPAC1 qHTS. This fluorescent based assay is developed and validated for EPAC2 that measures exchange using EPAC effector Rap1 complex with BODIPY-GDP, a GDP analog with a tethered fluorophores. Activators are identified by monitoring the change in fluorescence signal as the exchanged free BODIPY-GDP has a reduced fluorescence compared to Rap1-bound BODIPY-GDP. […] in signal (activation) is the desired outcome for the EPAC2 agonist while no activity in this assay is desired for the EPAC1 agonist counterscreen.
[1] de Rooij, J., Zwartkruis, F. J., Verheijen, M. H., Cool, R. H., Nijman, S. M., Wittinghofer, A., and Bos, J.L. (1998) Nature 396, 474-477
[2] Kawasaki, H., Springett, G. M., Mochizuki, N., Toki, S., Nakaya, M., Matsuda, M., Housman, D. E., and Graybiel, A. M. (1998) Science 282, 2275-2279
NIH Chemical Genomics Center [NCGC]
NIH Molecular Libraries Probe Centers Network [MLPCN]
Assay Submitter (PI): Xiaodong Cheng, The University of Texas, Medical Branch
Briefly, three uL of reagents (100 nM EPAC2, 250 nM RAP1B-BODIPY-GDP, 50 uM GDP) were dispensed into a 1536-well Greiner black solid-bottom medium binding assay plate. Controls and test compounds (23 nL) were transferred to the plate via a Kalypsys pin tool equipped with a 1536-pin array. The plates were centrifuged at 1,000 rpm for 15 seconds followed by 5 minute incubation at room temperature. The assay plates were read at 5 minute intervals for 30 minutes in the ViewLux plate reader using 480nm excitation and 540nm emission filters. The results were normalized to the agonist positive control of 6.5 mM cAMP.
Potency is the fitted concentration of half-maximal effect.

Sequence of Rap guanine nucleotide exchange factor 4 (Homo sapiens) (Q8WZA2 whole entry, looked up): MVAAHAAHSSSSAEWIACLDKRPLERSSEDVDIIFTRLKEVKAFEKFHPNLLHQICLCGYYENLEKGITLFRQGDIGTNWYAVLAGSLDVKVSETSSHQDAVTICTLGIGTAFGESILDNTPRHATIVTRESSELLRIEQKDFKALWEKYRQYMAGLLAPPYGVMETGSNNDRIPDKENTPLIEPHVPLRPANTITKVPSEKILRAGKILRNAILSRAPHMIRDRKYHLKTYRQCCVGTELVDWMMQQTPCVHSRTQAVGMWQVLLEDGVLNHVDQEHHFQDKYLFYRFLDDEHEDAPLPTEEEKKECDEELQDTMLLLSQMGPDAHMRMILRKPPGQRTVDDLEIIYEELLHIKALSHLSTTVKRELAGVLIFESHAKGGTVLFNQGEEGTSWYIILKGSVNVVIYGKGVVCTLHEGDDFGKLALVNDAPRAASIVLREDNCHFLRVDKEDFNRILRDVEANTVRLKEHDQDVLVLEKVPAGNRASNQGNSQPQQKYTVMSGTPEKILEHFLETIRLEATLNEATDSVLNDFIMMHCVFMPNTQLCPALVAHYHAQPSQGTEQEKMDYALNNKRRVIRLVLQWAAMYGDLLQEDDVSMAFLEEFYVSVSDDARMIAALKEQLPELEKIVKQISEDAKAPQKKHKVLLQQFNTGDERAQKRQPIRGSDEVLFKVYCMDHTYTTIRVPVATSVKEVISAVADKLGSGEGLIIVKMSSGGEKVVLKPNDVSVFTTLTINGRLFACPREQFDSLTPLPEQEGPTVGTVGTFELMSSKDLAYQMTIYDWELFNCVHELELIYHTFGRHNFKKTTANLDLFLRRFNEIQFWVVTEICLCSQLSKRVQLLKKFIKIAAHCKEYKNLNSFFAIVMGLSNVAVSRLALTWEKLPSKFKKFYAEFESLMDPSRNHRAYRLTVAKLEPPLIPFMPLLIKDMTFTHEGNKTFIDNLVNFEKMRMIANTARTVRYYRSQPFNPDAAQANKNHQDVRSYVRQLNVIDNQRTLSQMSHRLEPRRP

Compound | Potency | activation
N#CCCn1cnc2ccccc21 | inactive | 
N#CCCN1CCN(S(=O)(=O)c2ccc(S(=O)(=O)NC3CC3)cc2)CC1 | inactive | 
CCCCCC(=O)N1CCN(S(=O)(=O)c2ccc3c(c2)OCCCO3)CC1 | inactive | 
CN(CC(=O)NCc1ccncc1)S(=O)(=O)c1ccc(Br)cc1 | inactive | 
Cc1cccc(OCc2nnc(SCc3nc4cc(C(F)(F)F)ccc4c(=O)[nH]3)o2)c1 | inactive | 
COc1ccccc1CNS(=O)(=O)c1cc2c3c(c1)CCC(=O)N3CCC2 | inactive | 
CCOC(=O)/C(C#N)=C/c1ccc(N2CCN(Cc3ccccc3)CC2)cc1 | 89.1 µM (active) | 
CC(C)(C)[C@H]1C=C(C(=O)NCc2ccccc2)O[C@@H](OCc2ccc(CO)cc2)C1 | inactive | 
COc1ccc(NC(=O)N(C)C[C@H]2Oc3ncc(C#C[C@@H](C)O)cc3C(=O)N([C@H](C)CO)C[C@H]2C)cc1 | inactive | 
CCc1cccc(OC2OC(CO)C(O)C(O)C2NC(C)=O)c1 (stereo not given) | inactive | 
COCC1CCN(C(=O)C2CCC(=O)N(CC3CCCCC3)C2)CC1 (stereo not given) | inactive | 
C=C1C(=O)OC2C1CCC(C)=CCCC1(C)OC21 (stereo not given) | inactive | 
Cn1ccs/c1=N\S(=O)(=O)c1ccc(C(C)(C)C)cc1 | inactive | 
O=C(O)CCCCCCCCc1cn(CN2C(=O)c3ccccc3C2=O)nn1 | inactive | 
CCN(CC)C(=O)CSC(Nc1cccc(F)c1)=C(C#N)C#N | inactive | 
CC(C)(C)OC(=O)NC(Cc1ccccc1)C(=O)NC(CSC1CCCCO1)C(=O)NN (stereo not given) | inactive | 
COc1ccc(C)c(Cn2c(-c3nonc3N)nc3ccccc32)c1 | inactive | 
COc1ccc(S(=O)(=O)NCC(c2ccco2)N2CCOCC2)cc1 (stereo not given) | inactive | 
O=C(Cn1nnc2ccccc2c1=O)NCc1ccc(Cl)cc1 | inactive | 
Cc1sc2ncn(CC(=O)NCCN(C)C)c(=O)c2c1S(=O)(=O)N1CCC(C)CC1 | inactive | 
CSc1nnnn1-c1c(C)cc(C)cc1C | inactive | 
O=C(Nc1ccc(Br)cn1)C1CCN(S(=O)(=O)c2cccs2)CC1 | inactive | 

Compound | Potency | activation
O=C(COc1ccc(S(=O)(=O)N2CCOCC2)cc1Cl)N1CCOCC1 | inactive | 
COc1ccc(CNC(=O)C[C@H]2C[C@H](C(=O)N3CCOCC3)[C@@]3(CCC4CCCC4)c4[nH]c5ccc(Cl)cc5c4CCN3C2=O)cc1OC | inactive | 
CCCN(CC(=O)Nc1ccc(C(N)=O)cc1)CC(=O)Nc1ccccc1C | inactive | 
Cn1c(=O)c2c(nc(N3CCCCCC3)n2CC(O)COc2ccc(Cl)cc2)n(C)c1=O (stereo not given) | inactive | 
Cc1nc2ccc(S(=O)(=O)N(C)CC(=O)NC(C)c3ccccc3)cc2s1 (stereo not given) | inactive | 
COc1ccc(-c2ocnc2C(=O)Nc2ccc3c(c2)CCC3)cc1 | inactive | 
CC(C(=O)NC1CCCC1)N(c1ccc(Oc2ccccc2)cc1)S(C)(=O)=O (stereo not given) | inactive | 
O=C1[C@H]2[C@@H](c3ccc(C(F)(F)F)cc3)N[C@]3(CCCN(Cc4ccc(Cl)cc4)C3=O)[C@H]2C(=O)N1Cc1ccccc1 | inactive | 
C[C@@H](C(=O)N1CCNCC1)n1cc(CCC(=O)O)nn1 | inactive | 
NC(=O)COc1ccc(NC(=O)c2ccccc2-c2ccccc2)cc1 | inactive | 
CCOc1cccc(C(=O)Nc2cnn(Cc3ccccc3)c2)c1 | inactive | 
CC(C)C(NC(=O)OCc1ccccc1)C(=O)OCC(=O)N1C(C)CCCC1C (stereo not given) |  | 11.3% [at 15.6 µM, 100% = 6.5 mM cAMP response]
O=S(=O)(NCc1ccccc1Cl)c1cnc[nH]1 | inactive | 
C=CCNC(=O)CCCC(=O)NCC=C | inactive | 
CCc1ccccc1N(CC(=O)NCC1CCCO1)C(=O)CCC(=O)Nc1nccs1 (stereo not given) | inactive | 
CCOC(=O)NC(C(F)(F)F)(C(F)(F)F)P(=O)(c1ccccc1)c1ccccc1 | inactive | 
COc1cccc(N(CC(=O)NC2CCCC2)C(=O)CCCC(=O)Nc2ccccn2)c1 | inactive | 
CC(=O)NC12CC3CC(C1)CC(C(=O)N1CCN(S(=O)(=O)c4cccs4)CC1)(C3)C2 | inactive | 
O=C(COC(=O)C1CC2C=CC1C2)Nc1ccccc1 (stereo not given) | inactive | 
Nc1ccccc1/C=N\N=C/c1ccccc1N | inactive | 
Cc1ccc(NC(=S)N2CCCC(c3ccccc3)=N2)cc1 | inactive | 
CCOC(=O)c1c(NC(=S)Nc2ccccc2)sc2c1CCN(C)C2 | inactive | 

Compound | Potency | activation
COCCNC(=O)C1C(=O)Nc2ccccc2C(=O)N1c1ccc2c(c1)OCCO2 (stereo not given) | inactive | 
CC(Sc1ccccc1F)C(=O)Nc1cccc(S(=O)(=O)N2CCOCC2)c1 (stereo not given) | inactive | 
CC1(C)CN(CCc2ccccc2)C(=O)[C@H]1CC(=O)Nc1ccc(Br)cc1 | inactive | 
COc1ccc(N2C(=O)NC(NS(=O)(=O)c3ccc(Cl)cc3)(C(F)(F)F)C2=O)cc1 (stereo not given) | inactive | 
O=CN1CCN(C(=O)c2ccc(Br)o2)CC1 | inactive | 
Cc1nnc(N(Cc2ccco2)C(=O)c2ccno2)s1 | inactive | 
COc1ccccc1CCNC(=O)c1c(C)nn(CC(C)C)c1Cl | inactive | 
COC(=O)[C@@]12C[C@@H](CC(=O)NCCCCc3ccccc3)C(=O)N(Cc3ccccc3)C1=CCC(C)(C)C2 | inactive | 
C=CCn1c(N)c(S(=O)(=O)c2cccs2)c2nc3ccccc3nc21 | 10 µM (active) | 
CC(C)(C)NC(=O)Cn1c(SCC(=O)Nc2nccs2)nc2ccccc21 | inactive | 
COC(=O)[C@]12CCCCC=C1N(Cc1ccco1)C(=O)[C@H](CC(=O)NCCCCc1ccccc1)C2 | inactive | 
Cc1ccc2c(CC(=O)NCc3cccs3)coc2c1 | inactive | 
CCc1nn(CCCC(=O)NCc2ccc(C)cc2)c(=O)c2cc3occc3n12 | inactive | 
CCNC(=O)N1CCN(S(=O)(=O)c2ccc3c(c2)OCCCO3)CC1 | inactive | 
Cc1sc2ncn(CC(=O)NCCCC(=O)N3CCN(c4ccccc4F)CC3)c(=O)c2c1C | inactive | 
NC(=O)c1ccccc1N=Cc1ccc2ccccc2c1 | inactive | 
COC(C(=O)NCc1ccccc1C)c1ccccc1 (stereo not given) | inactive | 
CCOC(=O)c1cc2n(c1N)-c1ccccc1C2=O | 89.1 µM (active) | 
CCC(C(=O)NCCC(C)C)N(Cc1ccccc1Cl)C(=O)c1snc(C(N)=O)c1N (stereo not given) | inactive | 
Cc1ccc(N=C2SCCCN2C(=O)c2cccc(N3C(=O)CCC3=O)c2)cc1Cl | inactive | 
Cc1ccc(CNC(=O)c2ccc3c(c2)S(=O)(=O)c2ccccc2C3=O)cc1 | inactive | 
